Laboratory results reported in ChEMBL document CHEMBL4513140, “CO-ADD screening of Lancaster University (UK) compounds” (2021).
Results with a measured potency or affinity are listed apart.

Experiments:
Klebsiella pneumoniae = conditions: Concentration 32 ug.mL-1; ASSAY_TEST Inhibition of Bacterial Growth; detection method Absorption (OD600); MEDIA CAMHB; plate type 384well; NBS; CORNING #3640; time 18 hr
Candida albicans = conditions: 32 ug/mL
Cryptococcus neoformans = conditions: Concentration 32 ug.mL-1; ASSAY_TEST Inhibition of Fungal Growth; detection method Resazurin; Absorption (OD600-OD570); plate type 384well; NBS; CORNING #3640

Compound	Inhibition (Klebsiella pneumoniae) [%]	Inhibition (Candida albicans) [%]	Inhibition (Cryptococcus neoformans) [%]
CC(=O)c1cc(C(C)=O)cc(C(C)=O)c1	7.55	2.92	-57.45
COC(=O)c1ccc(S)cc1	-1.57	2.97	-49.69
c1ccc2nc3c4cccnc4c4ncccc4c3nc2c1	2.4	9.1	-49.42
CC(=NN)c1cc(/C(C)=N/N)cc(/C(C)=N/N)c1	4.02	5.62	-41.95
